Data: the supplement of paper PMC6555819

Each sequence was assayed on RXRa DBDmut IVT, anti-RXR (DBD mutation: RXRa K156A/R161A, NR concentration 90 nM) (assay: PBM binding z-score (relative to random genomic background probes); higher = stronger binding; sequences stand for … in GC…GCGATTGACAGCGTAGAATGAAGG).
In short: (§1)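 The probes on custom Agilent 4×180K protein-binding microarrays were double-stranded, with 34-nt variable regions bearing direct-repeat seeds, single-nucleotide variants, half-site ablations and random human genomic background sequences. Incubation lasted 1 h with ligand-free nuclear receptor dimers in PBS pH 7.4, 2% milk, 0.02% Triton X-100, 1 mM DTT, 0.2 mg/mL BSA and 0.4 mg/ml salmon testes DNA. Antibodies against each partner (one per run) detected bound dimers, and fluorescence scans were regression-normalized. Binding z-scores take the random background probes as reference.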

Row | Sequence | PBM binding z-score
1 | ACTATTAGTTGACACGAGGGCAACCGATAGGTTG | 0.816
2 | TCATTTAGGTAAAAGGTGAAAGTCGGTGTGGTAA | 1.68
3 | ACTAGCAAGCCAAGTTTGGGTCACTCAAACAAAG | -0.45
4 | AAAATGAGGTTATACGTAGATCAGGGAAGAAAGT | 1.93
5 | CATGCAGGGTCAGCTAGGCCAGAGTAGGGACGGC | 1.71
6 | GTACCAAGGTTAATAGGTCGTTGATGAGTAGGCG | 0.518
7 | GCTTGTAGATCAAGGTTAAGGAAGACTAAGCTAA | -0.171
8 | CGAACTAGGTCATTTACAGGACAGTGAATAGTAA | 2.58
9 | CGAACTAGGTCAGAACAGGACAGTGAAGGATGAT | 0.418
10 | TCTCGGAGGACACGAAAGATCAGAGCTCGACATC | 0.716
11 | GGAACGAGTGCATTCGAGTTGATAGCATGGCGAT | 3.87
12 | TTCCCAAGGTGAAAGGTCGTTGATGCACGCCTTG | 0.532
13 | ACTCGGAGGACCAAGGTCAGAGCTACGCCAGTGA | 0.197
14 | TGAATGAGCTTATAAGATCAGGGAACGTTGCAAA | -1.2
15 | TATACAGGGTCAAAGGCCAGAGTACGAATGTCGA | 3.02
16 | TCGTATAGGTAAAGGTGAAAGTCGAACGATATGA | 0.714
17 | TTACCAAGGAGAAAGGTCGTTGATGCACGCCTTG | 0.362
18 | CAGCCTAGGTCAAGGCCAGTATAGGAGGAACGTT | 0.701
19 | TCGAGTAGGTTAGTCGGGGCATTCATCCAACATA | 0.518
20 | ACAGACCGGTGAGTGAAGGTAACTCAGCTGGACG | -0.55

Row | Sequence | PBM binding z-score
21 | CTTAGCAGGCCAATCTGGGTCACTCAAGGCTTGA | 0.294
22 | ATCTCGAGGTAACAAGTTCAGTGAAAGAGAGGAC | 0.518
23 | GCGACTGGTGCAAAGCAGGTTACCATAAGGTTGG | -0.409
24 | TAGCCTAGGTCGGATCGGGCCAGTATACGCTATA | -1.2
25 | GCTTGTAGATCAAGATTAAGAAAGACTAAGCTAA | -0.488
26 | CAAACTAGGTCAGAGAGGTCAAAGTCCGTGCGTA | 2.74
27 | TAGCCTGGGTCATGCGGGCCAGTATAGTGTCGGC | -0.265
28 | CAACCAAGGTGAACAAGGTCGTTGATTACTATTC | 1.49
29 | TATACAGGGTCAAAGGCCACAGTACGAATGTCGA | 3.08
30 | AGTCAAAGTTCAATAGGTAACGTAAGATTCAGCT | 4.02
31 | CAAACAGGGTCAGCTAGGCCAGAGTAGGGACGGC | 1.83
32 | TGTCAAAGTTCAAAGGTAACGTAAGTATCCACAC | 4.36
33 | TAGTCTAGGTCAGATCGGGCCAGTATACGCTATA | -0.14
34 | TCTCGGAGGACACGAAAGGTAAGAGCTCGACATC | 0.729
35 | AGTCAAAGTTCATCTAGGTAAGGTAAGATATGCT | 4.64
36 | CGTCCAAGGTCAAAGGGCAGTGAAGAGATGACGG | 3.46
37 | TAGCCTAGGTCTTTGGGCCAGTATAGTACGCATC | -0.783
38 | TTACCAGGGTGAAAGGTCGTTGATGCACGCCTTG | 0.566
39 | CGTCCAAGGTCAGAGAGGTCAATGAATGCCGAGT | 3.55
40 | TCATATAGGTAATACAGGTGAAAATCGGCATCTA | 1.8

What follows are sequences tested on RXRa homodimer (NR concentration 180 nM) in the same assay as above.
In short: as §1

Row | Sequence | PBM binding z-score
41 | ACTATTAGTTGACACGAGGGCAACCGATAGGTTG | 1.22
42 | TCATTTAGGTAAAAGGTGAAAGTCGGTGTGGTAA | 2.47
43 | ACTAGCAAGCCAAGTTTGGGTCACTCAAACAAAG | 0.557
44 | AAAATGAGGTTATACGTAGATCAGGGAAGAAAGT | 2.37
45 | CATGCAGGGTCAGCTAGGCCAGAGTAGGGACGGC | 4.75
46 | GTACCAAGGTTAATAGGTCGTTGATGAGTAGGCG | 2.5
47 | GCTTGTAGATCAAGGTTAAGGAAGACTAAGCTAA | 0.702
48 | CGAACTAGGTCATTTACAGGACAGTGAATAGTAA | 2.38
49 | CGAACTAGGTCAGAACAGGACAGTGAAGGATGAT | 1.23
50 | TCTCGGAGGACACGAAAGATCAGAGCTCGACATC | 0.321
51 | GGAACGAGTGCATTCGAGTTGATAGCATGGCGAT | -0.0218
52 | TTCCCAAGGTGAAAGGTCGTTGATGCACGCCTTG | 5.91
53 | ACTCGGAGGACCAAGGTCAGAGCTACGCCAGTGA | 2.03
54 | TGAATGAGCTTATAAGATCAGGGAACGTTGCAAA | -0.211
55 | TATACAGGGTCAAAGGCCAGAGTACGAATGTCGA | 6.7
56 | TCGTATAGGTAAAGGTGAAAGTCGAACGATATGA | 2.12
57 | TTACCAAGGAGAAAGGTCGTTGATGCACGCCTTG | 2.29
58 | CAGCCTAGGTCAAGGCCAGTATAGGAGGAACGTT | 2.75
59 | TCGAGTAGGTTAGTCGGGGCATTCATCCAACATA | 0.053
60 | ACAGACCGGTGAGTGAAGGTAACTCAGCTGGACG | -0.109

Row | Sequence | PBM binding z-score
61 | CTTAGCAGGCCAATCTGGGTCACTCAAGGCTTGA | 0.782
62 | ATCTCGAGGTAACAAGTTCAGTGAAAGAGAGGAC | 1.15
63 | GCGACTGGTGCAAAGCAGGTTACCATAAGGTTGG | 0.0236
64 | TAGCCTAGGTCGGATCGGGCCAGTATACGCTATA | -0.0599
65 | GCTTGTAGATCAAGATTAAGAAAGACTAAGCTAA | -0.324
66 | CAAACTAGGTCAGAGAGGTCAAAGTCCGTGCGTA | 7.07
67 | TAGCCTGGGTCATGCGGGCCAGTATAGTGTCGGC | 3.11
68 | CAACCAAGGTGAACAAGGTCGTTGATTACTATTC | 2.07
69 | TATACAGGGTCAAAGGCCACAGTACGAATGTCGA | 7.97
70 | AGTCAAAGTTCAATAGGTAACGTAAGATTCAGCT | 3.85
71 | CAAACAGGGTCAGCTAGGCCAGAGTAGGGACGGC | 4.56
72 | TGTCAAAGTTCAAAGGTAACGTAAGTATCCACAC | 7.27
73 | TAGTCTAGGTCAGATCGGGCCAGTATACGCTATA | 1.39
74 | TCTCGGAGGACACGAAAGGTAAGAGCTCGACATC | 0.0654
75 | AGTCAAAGTTCATCTAGGTAAGGTAAGATATGCT | 4.38
76 | CGTCCAAGGTCAAAGGGCAGTGAAGAGATGACGG | 7.24
77 | TAGCCTAGGTCTTTGGGCCAGTATAGTACGCATC | -0.392
78 | TTACCAGGGTGAAAGGTCGTTGATGCACGCCTTG | 6.13
79 | CGTCCAAGGTCAGAGAGGTCAATGAATGCCGAGT | 6.58
80 | TCATATAGGTAATACAGGTGAAAATCGGCATCTA | 1.72
